Records with an inconclusive call do not appear. The source made the active and inactive calls. Calls come from the whole dose curve.
Assay: qHTS assay for small molecule agonists of the antioxidant response element (ARE) signaling pathway - cell viability counter screen (AID 743203); note: nearly all actives have a fitted effect of over 55% in size
Details: ARE-bla HepG2 viability, CellTiter-Glo luminescence, 16 h; series mostly up to 73.3 µM
Text: National Center for Advancing Translational Sciences [NCATS]
NIH Chemical Genomics Center [NCGC]
U.S. Environmental Protection Agency [EPA]
National Institutes of Environmental Health Sciences [NIEHS]
National Toxicology Program [NTP]
U.S. Food and Drug Administration [FDA]
Oxidative stress has been implicated in the pathogenesis of a variety of diseases ranging from cancer to neurodegeneration. The antioxidant response element (ARE) signaling pathway plays an important role in the amelioration of oxidative stress. The CellSensor ARE-bla HepG2 cell line (Invitrogen) can be used for analyzing the Nrf2/antioxidant response signaling pathway. Nrf2 (NF-E2-related factor 2) and Nrf1 are transcription factors that bind to AREs and activate these genes. The CellSensor ARE-bla Hep G2 cell line contains a beta-lactamase reporter gene under control of the Antioxidant Response Element (ARE) stably integrated into HepG2 cells. The activation of the report gene under culture conditions can be detected by fluorescence intensity. This cell line has been used to screen the Tox21 10K compound library to identify agonists that induce oxidative stress. The cytotoxicity of the Tox21 compound library against the ARE-bla cell line was tested in parallel by measuring the cell viability using CellTiter-Glo assay (Promega, Madison, WI) in the same wells.
Tox21 Assay Protocol Summary:
ARE-bla HepG2 cells were dispensed at 2,000 cells/5 ul/well in 1536-well white wall/solid bottom plates using a Multidrop Combi (ThermoFisher Scientific, Waltham, MA) dispenser. After the assay plates were incubated at 37C/5% CO2 for 5 hrs, 23 nL of compounds dissolved in DMSO, positive controls or DMSO only was transferred to the assay plate by a pintool work station (Kalypsys, San Diego, CA). The plates were incubated at 37C/5% CO2 for 16 hrs, followed by addition of 4 ul/well of CellTiter-Glo reagent into the assay plates using a Flying Reagent Dispenser (Aurora Discovery, San Diego, CA). After 30 min incubation at room temperature, the luminescence intensity in the assay plates was measured using a ViewLux (PerkinElmer, Shelton, CT) plate reader.

SMILES | outcome
COc1cc2c3cc1Oc1cc(ccc1O)C[C@@H]1c4c(cc(OC)c(O)c4Oc4ccc(cc4)C[C@@H]3N(C)CC2)CC[N+]1(C)C | inactive
C[N+](C)(C)CC(O)CCl (stereo not given) | inactive
Cc1c(C(C)C)c(=O)n(-c2ccccc2)n1C | inactive
CC(=O)c1ccc(OCC(=O)N2CCCCC2)cc1 | inactive
SCCSCCS | inactive
CC(Cl)COP(=O)(OCC(C)Cl)OCC(C)Cl (stereo not given) | inactive
CC(C)(CO)[C@@H](O)C(=O)NCCCO | inactive
CCOC(=O)CCCCCCCCC(=O)OCC | inactive
O=C(c1ccc2c(c1)C(=O)OC2=O)c1ccc2c(c1)C(=O)OC2=O | inactive
CCCCCCCCCCCCCC(=O)OC | inactive
Cc1ccccc1OCC1CO1 (stereo not given) | inactive
O=C(CN1CCN(Cc2ccc3c(c2)OCO3)CC1)N1c2ccccc2Sc2ccccc21 | inactive
CCCCCCCCCCCCCCCCI | inactive
CC(=O)N(CC(O)CO)c1c(I)c(C(=O)NCC(O)CO)c(I)c(C(=O)NCC(O)CO)c1I (stereo not given) | inactive
CCCOC(=O)CCCCC(=O)OCCC | inactive
CCC(=O)OCCC(C)CCC=C(C)C (stereo not given) | inactive
NCCc1ccn[nH]1 | inactive
Oc1ccccc1Cc1ccccc1O | inactive
CCNC(=O)/C=C/c1cccc(Br)c1 | inactive
O=C(O)CCNC(=O)c1ccccc1 | inactive

SMILES | outcome
CCC1COC(=O)O1 (stereo not given) | inactive
Cn1c(=O)c2c(ncn2CC2OCCO2)n(C)c1=O | inactive
CCCOCCOCCOCCO | inactive
CCCCC(CC)CNC(=O)CC(C)OC(=O)CCC(=O)O (stereo not given) | inactive
C=COCCOCCOC=C | inactive
Nc1nc(=O)n([C@@H]2O[C@H](CO)[C@@H](O)[C@@H]2F)cc1I | inactive
COc1ccc(N=Nc2cc(C)c(N=Nc3ccc(S(=O)(=O)O)cc3)cc2OC)cc1 | inactive
COCC(=O)Nc1c(I)c(C(=O)NCC(O)CO)c(I)c(C(=O)N(C)CC(O)CO)c1I (stereo not given) | inactive
Nc1cc(C(=O)O)ccc1Cl | inactive
Nc1ccc(S(=O)(=O)NC(=O)c2ccccc2)cc1 | inactive
CN[C@@H]1[C@H](O)[C@H](NC)[C@H]2O[C@@]3(O)C(=O)C[C@@H](C)O[C@H]3O[C@@H]2[C@H]1O | inactive
CC(=O)OC[C@H]1O[C@@H](OC(C)=O)[C@H](OC(C)=O)[C@@H]1OC(C)=O | inactive
O=C(O)c1ccc(OCCN2CCCCC2)cc1 | inactive
OCCCCCCCl | inactive
CCCCC(CC)C(=O)OC(C)C (stereo not given) | inactive
O=CN1CCOCC1 | inactive
FC(F)(F)/C(=N\OCC1OCCO1)c1ccc(Cl)cc1 | inactive
CCCCC(=O)N(C)C | inactive
O=S(=O)(O)SSS(=O)(=O)O | inactive
C=CCOc1c(Br)cc(Br)cc1Br | inactive

Reference: PubChem BioAssay (Tox21)
